This passage reports outcome and activity change results from PubChem BioAssay (Tox21).

Each structure is given as a SMILES string. The source made the active and inactive calls. Calls come from the whole dose curve; as a rule, active = well fitted curve in the direction sought with a large enough effect in the repeat runs; inconclusive = weak or mixed curves; inactive = flat fitted curve, though single readings scatter.
% is set by controls: 0 for no effect and ±100 for the full control effect.

The nature of the assay: qHTS assay to test for compound auto fluorescence at 535 nm (green) in HEK293 cell free culture (AID 720682). The following applies: cell-free medium, green autofluorescence 485/535 nm, stronger effect = higher value; series mostly up to 91.3 µM. In a few lines:
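Intrinsic compound fluorescence is measured in culture medium containing 10% FBS, with excitation at 485 nm and detection at 535 nm, referenced to fluorescein.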
Consider `CC(CCl)OC(C)CCl` (configuration not stated), for which the call was inactive.

Take `CCCCCCC/C=C/C=O`: the outcome was inactive.

With `Oc1ccc(Oc2ccccc2)cc1`, the result was inactive.

With `FC(F)(Cl)C(F)(Cl)Cl`, the compound was called inactive.

`CCC(C)C1N=C(C)C(C)S1` (configuration not stated): the compound was classed as inactive.

Take `O=C(Nc1ccccc1)c1cc([N+](=O)[O-])ccc1Cl`: the compound was classed as inactive.

Take `O=C(Cl)c1ccc(F)c(Cl)c1`: the compound was classed as inactive.

On to `CC(=O)CC/C=C(\C)CC/C=C(\C)CC/C=C(\C)CCC=C(C)C`, for which the compound was called inactive.

For the compound `CCOc1ccc2c(c1)C(C)CC(C)(C)N2` (configuration not stated), the result was inactive.

`CCCC1CCOC(C)S1` (configuration not stated): the call was inactive.

With `N#Cc1ccc(CC(=O)c2cccc(C(F)(F)F)c2)cc1`, the compound was called inactive.

Consider `O=C(OCCCCCOC(=O)c1ccccc1)c1ccccc1`, for which the compound was called inactive.

Regarding `Cc1c(Nc2ncccc2C(=O)O)cccc1C(F)(F)F`, the activity change was 0.0935% [at 18.6 µM] (inactive).

On to `O=C(O)c1ccc2c(c1)nc(C(=O)NC1CCN(C3CC3)CC1)n2Cc1cc(-c2ccc(Cl)s2)on1`, for which the activity change was -0.024% [at 18.6 µM] (inactive).

As to `C[C@@H](O)[C@H]1C(=O)N2C(C(=O)O)=C(S[C@@H]3CN[C@H](CNS(N)(=O)=O)C3)[C@H](C)[C@H]12`, the outcome was inactive.

For the compound `CCCCCCOC(=O)c1ccccc1`, the compound was classed as inactive.

Consider `CCCCOC(=O)CC#N`, for which the result was inactive.

Turning to `Nc1ccccc1Nc1ccccc1`, the outcome was inactive.

Take `Cc1cc(SC2=C(O)C[C@@](CCc3ccc(N)cc3)(C(C)C)OC2=O)c(C(C)(C)C)cc1CO`: the call was inactive.

Regarding `O=C(N[C@@H](Cc1ccccc1)[C@@H](O)C(=O)N1C[C@@H](O)[C@@H](O)C1)c1cc2cc(Cl)ccc2[nH]1`, the compound was classed as inactive.

Regarding `COC=O`, the activity change was -0.0308% [at 9.17 µM] (inactive).

On to `CCN(CCCCOC(=O)c1ccc(OC)c(OC)c1)C(C)Cc1ccc(OC)cc1` (configuration not stated), for which the activity change was 0.0553% [at 18.6 µM] (inactive).

Take `COc1cc(CNC(=O)CCCC/C=C/C(C)C)ccc1O`: the outcome was inactive.

Turning to `CC/C=C/CCO`, the outcome was inactive.

`C=CC(C)(O)CC/C=C(/C)CCC=C(C)C` (configuration not stated): the outcome was inactive.

With `Clc1ccccc1-c1nc(-c2ccncc2)no1`, the result was inactive.

As to `C(/C=C/C=C/Nc1ccccc1)=Nc1ccccc1`, the compound was classed as inactive.

As to `O=C(O)c1ccccc1-n1cc(C(=O)O)c(=O)c2cc(Nc3c(F)cc(F)cc3Cl)c(Cl)cc21`, the call was inactive.

Consider `O=Cc1ccc([N+](=O)[O-])cc1`, for which the call was inactive.

Consider `CC(C)(Cc1c[nH]c2ccccc12)NCC(O)COc1ccccc1C#N` (configuration not stated), for which the outcome was inactive.

`CCc1c(C)[nH]c2c1C(=O)C(CN1CCOCC1)CC2` (configuration not stated): the activity change is 0.141% [at 18.6 µM] (inactive).

Take `CCOc1ccc(NC(C)=O)cc1N`: the compound was classed as inactive.

Regarding `COc1ccc(C(=O)c2ccc(C)cc2)c(O)c1`, the outcome was inactive.

As to `C=C(C)C(=O)OCCCCCCCCCCOC(=O)C(=C)C`, the compound was classed as inactive.

Turning to `CCCCCCCCCCCCCCCCC(=O)O`, the outcome was inactive.

Regarding `CC(=O)c1cccnc1`, the call was inactive.

As for `CCC[Si](OC)(OC)OC`, the compound was called inactive.
